PubChem BioAssay
Active and inactive are the calls of the source.

Experiments:
Albumin (Bos taurus) = Albumin (Bos taurus) (UniProt P02769); assay: bovine serum albumin binders on microarray, profiling panel, artefact control for SMM control protein annotation, biochemical, small-molecule microarray, Alexa647 label, 635/667 nm fluorescence (AID 1118); details: BSA-A647 binding, fluorescence 635 nm, higher = more signal;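 further: score merges 667 nm emission intensity and signal-to-noise per printed compound spot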
Albumin (Bos taurus), sequence (P02769 whole entry, looked up): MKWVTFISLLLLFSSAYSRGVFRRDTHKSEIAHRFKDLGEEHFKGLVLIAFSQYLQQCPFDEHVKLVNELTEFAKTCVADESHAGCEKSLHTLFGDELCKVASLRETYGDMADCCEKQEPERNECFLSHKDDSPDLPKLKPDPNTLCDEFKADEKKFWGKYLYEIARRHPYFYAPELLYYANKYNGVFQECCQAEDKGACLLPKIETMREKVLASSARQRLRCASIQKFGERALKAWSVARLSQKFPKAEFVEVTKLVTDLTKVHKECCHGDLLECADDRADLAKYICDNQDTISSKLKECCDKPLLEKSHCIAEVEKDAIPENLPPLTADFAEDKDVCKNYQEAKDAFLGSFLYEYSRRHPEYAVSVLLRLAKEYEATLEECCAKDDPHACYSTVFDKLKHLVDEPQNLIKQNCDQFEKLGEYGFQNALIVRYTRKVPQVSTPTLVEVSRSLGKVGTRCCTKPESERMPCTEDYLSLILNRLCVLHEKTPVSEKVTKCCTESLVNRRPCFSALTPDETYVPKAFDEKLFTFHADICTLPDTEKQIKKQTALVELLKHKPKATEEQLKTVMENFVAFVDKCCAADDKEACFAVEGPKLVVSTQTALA

[1] = small-molecule microarray binders of probe aXIP, primary screen, biochemical, NeuroSMM set, 635/667 nm fluorescence (AID 1119); details: higher = more signal, called active from +8 up or from −8 down;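 further: probe is the protein aXip251-270 applied at 1 µg/mL to compound-printed slides; binding of probe to printed compounds measured as 667 nm fluorescence plus signal to noise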
[2] = small-molecule binders of probe aNOTCH3, primary screen, biochemical, small-molecule microarray, 635/667 nm fluorescence (AID 1120); details: higher = more signal;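 further: probe is a biotin-tagged antibody raised against NOTCH3 rather than NOTCH3 protein; score merges spot fluorescence near 667 nm with spot signal to noise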
[3] = small-molecule binders of probe aNOTCH2, primary screen, biochemical, small-molecule microarray, 635/667 nm fluorescence (AID 1121); details: higher = more signal;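 further: score merges feature fluorescence read at 667 nm with its signal to noise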
[4] = biological target: Carbonic anhydrase 2 (Homo sapiens) (UniProt P00918); assay: CAII small-molecule binders, profiling panel, biochemical, small-molecule microarray, Alexa647-labelled CAII (AID 1122); details: CAII-A647 binding fluorescence, higher = more signal
[5] = COS7 lysate on small-molecule microarray, probe aHis, 635 nm (AID 1123); details: COS7 cell lysate, fluorescence, higher = more signal;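 further: z-score combines 667nm fluorescence intensity with signal-to-noise per printed compound spot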
[6] = compound binding in COS7 lysate, probe aLAP1, primary screen, cell lysate, small-molecule microarray (AID 1124); details: probe aLAP1, fluorescence, higher = more signal;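 further: lysate comes from COS7 cells expressing LAP1 and is applied at 0.3 µg/mL; score merges spot fluorescence near 667 nm with signal-to-noise over triplicate slides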
Sam68 (KHDRBS1) = assay: Sam68 small-molecule binders, primary screen, biochemical, small-molecule microarray, 635 nm fluorescence (AID 1125); details: small-molecule microarray binding, higher = more signal;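 further: score merges 667 nm channel intensity with signal to noise over triplicate slides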
[7] = test system: Chordin-like protein 2 (CHRDL2); assay: CHRDL2 small-molecule binders, primary screen, biochemical, small-molecule microarray, 635 nm fluorescence (AID 1126); details: small-molecule microarray binding, fluorescence 635 nm; higher = more signal;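 further: printed compound slides probed with Chrdl2 protein at 4 µg/mL for 1 h at 4 C; score merges 667 nm emission intensity with signal to noise over three replicate slides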
[8] = biological target: Concanavalin-A (Canavalia ensiformis) (UniProt P02866); assay: ConA small-molecule binders, primary screen, artefact control for SMM control protein annotation, biochemical, small-molecule microarray, Alexa647 label, 635 nm (AID 1127); details: ConA-A647 binding fluorescence, higher = more signal;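 further: z combines 667 nm emission intensity with signal-to-noise across three replicate slides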
Concanavalin-A (Canavalia ensiformis), sequence (P02866 whole entry, looked up): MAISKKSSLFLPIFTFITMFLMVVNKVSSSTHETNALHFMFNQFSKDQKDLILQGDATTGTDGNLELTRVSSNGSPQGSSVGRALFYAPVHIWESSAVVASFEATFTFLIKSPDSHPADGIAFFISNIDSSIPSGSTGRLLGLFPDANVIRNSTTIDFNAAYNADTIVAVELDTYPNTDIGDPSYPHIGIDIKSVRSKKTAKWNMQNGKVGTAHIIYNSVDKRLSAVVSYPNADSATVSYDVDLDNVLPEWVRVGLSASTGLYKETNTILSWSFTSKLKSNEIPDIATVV

[9] = anti-His antibody binders, primary screen, artefact control for SMM control protein annotation, biochemical, small-molecule microarray, 635 nm fluorescence (AID 1128); details: anti-His Alexa647 antibody binding, higher = more signal;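 further: score merges feature fluorescence with signal-to-noise for each printed compound spot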
[10] = test system: Human papillomavirus type 1a E7 protein (residues 1-88); assay: HPV1a E7 small-molecule binders, primary screen, biochemical, small-molecule microarray, residues 1-88, 635 nm (AID 1129); details: small-molecule microarray binding, fluorescence 635 nm; higher = more signal
[11] = biological target: Focal adhesion kinase 1 (Homo sapiens) (UniProt Q05397); assay: small-molecule microarray binders of FAK, primary screen, biochemical, 635/667 nm fluorescence, BSA, DTT (AID 1130); details: PTK2 binding, 635 nm fluorescence, higher = more signal;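 further: composite of spot emission at 667 nm and signal to noise over triplicate slides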
Focal adhesion kinase 1 (Homo sapiens), sequence (Q05397 whole entry, looked up): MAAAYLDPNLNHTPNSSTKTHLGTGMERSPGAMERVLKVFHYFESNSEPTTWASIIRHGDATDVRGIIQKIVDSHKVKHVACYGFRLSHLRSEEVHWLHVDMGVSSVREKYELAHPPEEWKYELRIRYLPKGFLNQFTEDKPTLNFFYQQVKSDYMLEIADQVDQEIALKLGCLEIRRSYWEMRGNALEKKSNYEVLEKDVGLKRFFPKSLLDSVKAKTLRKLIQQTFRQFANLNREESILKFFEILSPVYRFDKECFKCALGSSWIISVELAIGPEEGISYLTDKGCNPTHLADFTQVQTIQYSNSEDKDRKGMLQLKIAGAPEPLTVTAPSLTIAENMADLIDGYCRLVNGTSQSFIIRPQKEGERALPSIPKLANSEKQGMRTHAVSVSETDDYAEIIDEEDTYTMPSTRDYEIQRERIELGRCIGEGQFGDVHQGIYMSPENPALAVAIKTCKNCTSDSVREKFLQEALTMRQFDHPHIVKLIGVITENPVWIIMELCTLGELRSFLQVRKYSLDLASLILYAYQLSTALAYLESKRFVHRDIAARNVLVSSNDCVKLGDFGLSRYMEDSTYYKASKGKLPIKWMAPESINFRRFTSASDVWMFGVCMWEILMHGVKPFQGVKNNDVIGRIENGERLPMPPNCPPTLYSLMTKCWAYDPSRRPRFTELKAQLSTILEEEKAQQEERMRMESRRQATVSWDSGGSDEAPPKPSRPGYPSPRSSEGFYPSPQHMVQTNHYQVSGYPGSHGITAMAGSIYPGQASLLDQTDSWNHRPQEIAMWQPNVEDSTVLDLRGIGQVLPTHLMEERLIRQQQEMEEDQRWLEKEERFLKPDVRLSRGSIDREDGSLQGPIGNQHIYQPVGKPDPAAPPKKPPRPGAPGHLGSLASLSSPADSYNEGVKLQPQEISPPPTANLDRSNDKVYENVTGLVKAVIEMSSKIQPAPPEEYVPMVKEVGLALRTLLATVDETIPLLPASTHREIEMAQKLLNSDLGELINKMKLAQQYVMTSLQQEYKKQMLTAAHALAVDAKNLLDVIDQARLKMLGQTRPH

[12] = test system: Fibrinogen (Alexa647-labelled); assay: fibrinogen binders on compound microarrays, profiling panel, artefact control for SMM control-protein annotation, biochemical, small-molecule microarray, 635/667 nm fluorescence (AID 1131); details: fibrinogen-A647 binding fluorescence, higher = more signal;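 further: z-score merges 667 nm fluorescence with per-spot signal-to-noise over triplicate slides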
[13] = biological target: Follistatin (Homo sapiens) (UniProt P19883); assay: follistatin binders on small-molecule microarrays, primary screen, biochemical, small-molecule microarray, 635/667 nm fluorescence (AID 1132); details: FST binding, 635 nm fluorescence, higher = more signal
Follistatin (Homo sapiens), sequence (P19883 whole entry, looked up): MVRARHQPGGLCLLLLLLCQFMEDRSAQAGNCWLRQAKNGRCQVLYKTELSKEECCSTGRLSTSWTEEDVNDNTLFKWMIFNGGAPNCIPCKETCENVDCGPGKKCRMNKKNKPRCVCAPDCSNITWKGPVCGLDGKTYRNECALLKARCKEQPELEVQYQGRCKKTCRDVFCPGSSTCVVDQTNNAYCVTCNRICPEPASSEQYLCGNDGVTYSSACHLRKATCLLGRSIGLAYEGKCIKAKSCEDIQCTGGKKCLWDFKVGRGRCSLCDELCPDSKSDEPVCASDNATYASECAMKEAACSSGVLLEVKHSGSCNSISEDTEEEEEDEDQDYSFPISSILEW

[14] = biological target: Fibroblast growth factor 2 (Homo sapiens) (UniProt P09038); assay: FGF2 binders on small-molecule microarrays, primary screen, biochemical, small-molecule microarray, 635/667 nm fluorescence (AID 1133); details: small-molecule microarray binding, FGF2, fluorescence 635/667; higher = more signal
Fibroblast growth factor 2 (Homo sapiens), sequence (P09038 whole entry, looked up): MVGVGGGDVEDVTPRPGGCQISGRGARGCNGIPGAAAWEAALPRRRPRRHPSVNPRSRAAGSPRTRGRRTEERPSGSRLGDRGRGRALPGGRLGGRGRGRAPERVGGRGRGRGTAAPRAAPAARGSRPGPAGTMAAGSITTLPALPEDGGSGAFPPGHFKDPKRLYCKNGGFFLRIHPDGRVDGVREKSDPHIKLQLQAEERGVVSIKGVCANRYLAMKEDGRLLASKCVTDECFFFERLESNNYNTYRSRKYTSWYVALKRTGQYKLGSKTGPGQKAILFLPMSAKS

[15] = mitochondrial membrane potential change in A549 cells, profiling panel, cell-based, JC-1 fluorescence, basal, 24 h, 100 nL (AID 1138); details: higher = more signal;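 further: A549 lung adenocarcinoma cells under basal conditions with no added stimulus; test concentration not given here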
Lefty1 = Lefty1 binders on small-molecule microarrays, primary screen, biochemical, small-molecule microarray, 635/667 nm fluorescence (AID 1139); details: small-molecule microarray binding, fluorescence 635/667; higher = more signal
[16] = test system: wheat germ agglutinin (Triticum aestivum), Alexa647-labelled; assay: wheat germ agglutinin binders on compound microarrays, profiling panel, artefact control for SMM control-protein annotation, biochemical, small-molecule microarray, 635/667 nm fluorescence (AID 1140); details: WGA-A647 binding, 635 nm fluorescence, higher = more signal;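 further: score merges 667 nm feature emission with signal to noise over triplicate slides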
[17] = biological target: Luciferin 4-monooxygenase (Photinus pyralis) (UniProt P08659); assay: firefly luciferase enzyme inhibitors, primary screen, biochemical, luminescence, purified enzyme, 2006 set (AID 1141); details: SteadyGlo luminescence, 30 min, higher = more signal, called active from +8 up or from −8 down;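 further: cell-free assay with purified firefly luciferase at 100 ng per well in PBS; test concentration not given here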
Luciferin 4-monooxygenase (Photinus pyralis), sequence (P08659 whole entry, looked up): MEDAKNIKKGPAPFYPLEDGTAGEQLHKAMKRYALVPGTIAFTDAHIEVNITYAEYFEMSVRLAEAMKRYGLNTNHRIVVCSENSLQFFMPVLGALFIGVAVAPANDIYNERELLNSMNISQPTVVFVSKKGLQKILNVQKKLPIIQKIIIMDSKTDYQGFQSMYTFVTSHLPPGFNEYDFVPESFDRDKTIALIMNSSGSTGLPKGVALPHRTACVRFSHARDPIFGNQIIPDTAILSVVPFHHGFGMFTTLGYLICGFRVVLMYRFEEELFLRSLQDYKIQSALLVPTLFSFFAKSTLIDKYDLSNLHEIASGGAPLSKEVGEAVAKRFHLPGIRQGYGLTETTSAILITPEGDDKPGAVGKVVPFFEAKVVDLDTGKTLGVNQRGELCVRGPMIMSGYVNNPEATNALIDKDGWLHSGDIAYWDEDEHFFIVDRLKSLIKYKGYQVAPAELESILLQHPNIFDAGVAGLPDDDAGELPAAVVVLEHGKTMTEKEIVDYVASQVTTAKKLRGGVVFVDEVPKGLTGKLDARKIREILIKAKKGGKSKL

SMILES | composite z-score (Albumin (Bos taurus)) | composite Z-score [1] | composite z-score [2] | composite z-score [3] | composite z-score [4] | composite z-score [5] | composite z-score [6] | composite z-score (Sam68 (KHDRBS1)) | composite z-score [7] | composite z-score [8] | composite z-score [9] | composite z-score [10] | composite z-score [11] | composite z-score [12] | composite z-score [13] | composite z-score [14] | z-score [15] | composite z-score (Lefty1) | composite z-score [16] | z-score [17]
COCCOC(=O)N1C(=O)[C@@]2(c3cc(C#CCNC(N)=O)ccc31)[C@H](c1ccccc1OCCO)N1[C@H](c3ccccc3)[C@H](c3ccccc3)OC(=O)[C@H]1[C@@H]2C(=O)Nc1nc2ccccc2s1 | 0.598 | 0.564 (inactive) | -0.0391 | -0.0817 | 0.439 | 0.862 | 0.292 | 1.12 | 0.0611 | 1.03 | 0.3 | 0.965 | 0.374 | 0.283 | 1.17 | 0.271 | -2.07 | 0.591 | 1.04 | -1.87 (inactive)
COc1ccc(C#Cc2ccc3c(c2)[C@]2(C(=O)N3)[C@H](c3ccc(O)cc3)N3[C@H](c4ccccc4)[C@H](c4ccccc4)OC(=O)[C@H]3[C@@H]2C(=O)N2CCN(c3ncccn3)CC2)cc1 | 0.888 | 4.41 (inactive) | 0.116 | 0.0557 | 0.462 | 0.868 | 0.97 | 1.31 | -0.176 | 1.08 | 1.2 | 0.885 | 1.71 | 0.763 | 0.722 | 0.143 | -0.308 | -0.151 | 0.929 | -1.27 (inactive)
C=C(/C(=C/C[C@H](OC(C)=O)c1cccc(OCCO)c1)c1cc(C(=O)OC)ccc1OC)C(C)C | 0.103 | 0.307 (inactive) | -0.0918 | -0.126 | 0.38 | 0.866 | 0.172 | 0.177 | -0.767 | -0.319 | -0.604 | -0.389 | 0.445 | -0.624 | -0.288 | -0.0132 | 3.18 | -0.0603 | -0.907 | -1.84 (inactive)
COc1c(C)cc(-c2cc3c(c(CCc4ccccc4)n2)[Si](C(C)C)(C(C)C)OC3)cc1C | -0.296 | 0.0537 (inactive) | 0.0179 | 0.0049 | 0.2 | 0.614 | 0.427 | 1.07 | 0.0922 | -0.17 | -0.611 | 0.654 | 0.158 | -0.074 | 0.483 | 0.0057 | 2.24 | 0.251 | -0.442 | -0.374 (inactive)
O=C(NCc1ccccc1)[C@@H]1c2ccccc2C(=O)N(Cc2ccccc2Cl)[C@H]1c1ccc(CO)cc1 | -0.0154 | 1.24 (inactive) | 0.0749 | -0.0165 | 0.693 | 2.36 | 0.954 | 1.35 | 0.702 | 1.13 | 2.46 | 1.17 | 0.719 | 0.562 | 1.47 | 1.22 | 1.88 | 0.817 | 0.704 | -1.01 (inactive)
COCCOC(=O)N1C(=O)[C@@]2(c3cc(C#CCCO)ccc31)[C@H](c1ccccc1OCCO)N1[C@H](c3ccccc3)[C@H](c3ccccc3)OC(=O)[C@H]1[C@@H]2C(=O)NC[C@H](O)c1ccccc1 | 0.25 | 0.0022 (inactive) | -0.0197 | -0.0753 | 0.204 | 2.15 | 0.35 | 1.31 | 0.524 | 0.859 | 2.02 | 0.907 | 1.07 | 0.756 | 1.5 | 1.7 | 0.891 | 1.61 | 1.01 | -1.74 (inactive)
C=CCN1C(=O)[C@@]2(O[C@@H](CCn3cc(CCO)nn3)[C@H]([Si](C)(C)c3ccc(OC)cc3)[C@H]2C)c2cc(N3C(=O)c4cccc5cccc3c45)ccc21 | 0.681 | -0.128 (inactive) | -0.0299 | -0.0703 | 0.455 | 0.249 | 0.15 | 0.966 | 0.0449 | 1.09 | 0.29 | 0.511 | 0.608 | 0.807 | 0.816 | 0.973 | -1.38 | 0.537 | 1.1 | -1.96 (inactive)
C=CC[C@]1(C(=O)N(C)C)N=C(c2ccc(OCCCO)cc2)O[C@H]1c1ccccc1CN=[N+]=[N-] | 0.79 | 0.328 (inactive) | -0.014 | 0.0111 | 0.548 | 2.11 | 0.79 | 1.04 | -0.474 | 1.11 | 1.84 | 1.23 | 0.418 | 0.415 | 1.27 | 0.521 | 2.49 | -0.168 | 0.757 | -1.12 (inactive)
COc1ccc([Si](C)(C)[C@H]2[C@H](CC(=O)N(CCO)Cc3ccccc3)O[C@@]3(C(=O)N(Cc4ccc(N5CCC5=O)cc4)c4ccccc43)[C@@H]2C)cc1 | 0.101 | 0.506 (inactive) | -0.219 | -0.141 | 0.339 | 0.888 | 0.371 | -0.114 | 0.286 | 0.385 | 0.122 | -0.178 | 0.13 | 0.158 | 0.41 | 0.11 | 0.0735 | -0.143 | 0.429 | -1.23 (inactive)
C=C(C(=O)CC[C@H](OC(C)=O)c1ccc(CO)o1)C(C)C | -0.348 | 0.481 (inactive) | -0.0264 | -0.0795 | 0.614 | 0.297 | 0.629 | 0.596 | -0.413 | -0.0824 | -0.361 | -0.0631 | 0.384 | 0.4 | 0.853 | 1.01 | 0.191 | 0.299 | -0.432 | -2.12 (inactive)
O=C(O)[C@H]1C[C@H]2C(=O)NCC(=O)N2[C@H]1c1cccc(OCCO)c1 | -0.542 | 0.0953 (inactive) | 0.173 | -0.126 | 0.502 | 0.787 | -0.156 | 0.89 | 0.0805 | 1.09 | 1.48 | 0.221 | 0.457 | 0.742 | 1.27 | 0.161 | 1.14 | -0.13 | 0.655 | -1.6 (inactive)
